Reference: PubChem BioAssay (Tox21)
A number with no mark means an inactive call. Inconclusive results are not listed. Where a call stands in place of a potency, no number is given. Active and inactive are the calls of the source. Unless noted, calls follow the shape of the dose curve; as a rule, active = well fitted curve in the direction sought with a large enough effect in the repeat runs; inconclusive = weak or mixed curves; inactive = no such curve, though single readings can be large; an effect the other way counts as inactive or inconclusive.

Columns and labels:
[1] = qHTS assay to test for compound auto fluorescence at 535 nm (green) in HEK293 cells (AID 720680)
[2] = qHTS assay to test for compound auto fluorescence at 460 nm (blue) in HEK293 cell free culture (AID 720681)
In short: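 Compounds were added to cell-free DMEM with 10% FBS and fluorescence read directly. The blue channel used 405 nm excitation and 460 nm emission, with triamterene as the reference fluorophore.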

[3] = qHTS assay to test for compound auto fluorescence at 535 nm (green) in HEK293 cell free culture (AID 720682)
In short: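 Steps: dispense DMEM/10% FBS into empty wells; pin in compound or DMSO; measure fluorescence at 485/535 nm. Values are fluorescein equivalents.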

[4] = qHTS assay to test for compound auto fluorescence at 590 nm (red) in HEK293 cell free culture (AID 720683)
In short: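 Cell-free wells of DMEM with 10% FBS received compound, and intrinsic fluorescence was read at excitation/emission 540/590 nm. Values expressed as equivalence to Rose Bengal sodium.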

[5] = qHTS assay to test for compound auto fluorescence at 590 nm (red) in HepG2 cell free culture (AID 720684)
In short: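 Compound was pinned into wells holding MEM with 10% FBS and no cells, and red fluorescence was read at Ex/Em 540/590 nm. Signal is expressed as auto fluorescence equivalency relative to Rose Bengal sodium.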

[6] = qHTS assay to test for compound auto fluorescence at 460 nm (blue) in HepG2 cell free culture (AID 720685)
In short: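 Compound (23 nL) or DMSO pinned into cell-free MEM with 10% FBS; blue fluorescence read at 405/460 nm excitation/emission, expressed as auto-fluorescence equivalency to triamterene.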

[7] = qHTS assay to test for compound auto fluorescence at 535 nm (green) in HepG2 cell free culture (AID 720686)
[8] = qHTS assay to test for compound auto fluorescence at 460 nm (blue) in HepG2 cells (AID 720687)
In short: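 HepG2 cells in MEM with 10% FBS, attached overnight at 37 C, were exposed to compound or DMSO for 1 hr at 37 C, 5% CO2. Blue fluorescence was read at 405/460 nm, with triamterene as reference fluorophore.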

[9] = molecular target: Glucocorticoid receptor (Homo sapiens) (UniProt P04150); test: qHTS assay to identify small molecule agonists of the glucocorticoid receptor (GR) signaling pathway (AID 720691; active = well fitted activation curve with a large enough effect in the signal ratio in the repeat runs, not every such curve was filed as active; the % refers to the signal ratio)
In short: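 Fluorescence intensity from LiveBLAzer B/G FRET substrate (2 h, room temperature) reports beta-lactamase expression driven by the glucocorticoid response element in GR-bla HeLa cells after 18 h compound exposure at 37 C.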

[10] = molecular target: Glucocorticoid receptor (Homo sapiens) (UniProt P04150); test: qHTS assay to identify small molecule antagonists of the glucocorticoid receptor (GR) signaling pathway (AID 720692; active = well fitted inhibition curve with a large enough effect in the signal ratio in the repeat runs, not every such curve was filed as active; the % refers to the signal ratio)
In short: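 HeLa GR-bla cells; cmpd + dex 5 nM final, 18 h 37 C; LiveBLAzer B/G FRET substrate 2 h RT; fluorescence intensity read. Antagonist mode, qHTS.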

[11] = qHTS assay to identify small molecule antagonists of the glucocorticoid receptor (GR) signaling pathway - cell viability counter screen (AID 720693); also: nearly all actives have a fitted effect of over 55% in size
[12] = qHTS assay for identifying genotoxic compounds that show differential cytotoxicity against isogenic chicken DT40 cell lines with known DNA damage response pathways - wild type cell line (AID 743012); also: nearly all actives have a fitted effect of over 60% in size; also: potency is read from the fitted curve at half-maximal effect
In short: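 Wild type DT40, 300 cells/well, ~0.5 h settle at 37 C/5% CO2; compounds in DMSO added by pintool; 40 h at 37 C/5% CO2; CellTiter-Glo, 30 min RT; luminescence.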

[13] = qHTS assay for identifying genotoxic compounds that show differential cytotoxicity against isogenic chicken DT40 cell lines with known DNA damage response pathways - Rad54/Ku70 mutant cell line (AID 743015); also: nearly all actives have a fitted effect of over 60% in size; also: potency is read from the fitted curve at half-maximal effect
[14] = qHTS assay to identify small molecule antagonists of the androgen receptor (AR) signaling pathway - cell viability counter screen (AID 743033; also: nearly all actives have a fitted effect of over 45% in size)
[15] = qHTS assay to identify small molecule antagonists of the androgen receptor (AR) signaling pathway using the MDA cell line - cell viability counter screen (AID 743041; also: nearly all actives have a fitted effect of over 45% in size; also: potency is read from the fitted curve at half-maximal effect)
In short: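 MDA-kb2 AR-luc cells (MMTV-luciferase, AR/GR responsive) treated with compounds plus R1881 agonist for 16 h at 37C. CellTiter-Fluor added at 15.5 h; fluorescence read after 30 min in the same wells.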

[16] = qHTS assay for identifying genotoxic compounds that show differential cytotoxicity against isogenic chicken DT40 cell lines with known DNA damage response pathways - Rev3 mutant cell line (AID 743014); also: nearly all actives have a fitted effect of over 55% in size; also: potency is read from the fitted curve at half-maximal effect
[17] = molecular target: Androgen receptor (Homo sapiens) (UniProt P10275); test: qHTS assay to identify small molecule antagonists of the androgen receptor (AR) signaling pathway (AID 743035; active = well fitted inhibition curve with a large enough effect in the signal ratio in the repeat runs, not every such curve was filed as active; the % refers to the signal ratio; also: potency is read from the fitted curve at half-maximal effect)
In short: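 Fluorescence from a beta-lactamase FRET substrate (LiveBLAzer B/G, 2 h, room temperature) measured inhibition of R1881-stimulated signaling in GeneBLAzer AR-UAS-bla HEK293 cells exposed to compound for 16 h at 37C.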

[18] = molecular target: Androgen receptor (Homo sapiens) (UniProt P10275); test: qHTS assay to identify small molecule agonists of the androgen receptor (AR) signaling pathway (AID 743036; active = well fitted activation curve with a large enough effect in the signal ratio in the repeat runs, with a control signal flat, not every such curve was filed as active; the % refers to the signal ratio)
In short: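 Reporter line: GeneBLAzer AR-UAS-bla-GripTite (HEK293). Steps: plate cells, 4 h rest, add compounds, 16 h at 37C, add LiveBLAzer B/G substrate, 2 h at RT, read fluorescence.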

[19] = molecular target: Androgen receptor (Homo sapiens) (UniProt P10275); test: qHTS assay to identify small molecule agonists of the androgen receptor (AR) signaling pathway using the MDA cell line (AID 743040; also: nearly all actives have a fitted effect of over 20% in size)
In short: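 MDA-kb2 breast carcinoma cells carrying MMTV-luciferase (responsive to AR and GR), plated 5 h then treated 16 h with compounds at 37C, 0% CO2. Read-out was ONE-Glo luminescence after 30 min at room temperature.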

[20] = molecular target: Androgen receptor (Homo sapiens) (UniProt P10275); test: qHTS assay to identify small molecule antagonists of the androgen receptor (AR) signaling pathway using the MDA cell line (AID 743042; also: nearly all actives have a fitted effect of over 55% in size; also: potency is read from the fitted curve at half-maximal effect)
In short: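 MDA-kb2 breast carcinoma cells carrying MMTV-luciferase (AR/GR responsive) were co-treated with compounds and the agonist R1881 for 16 h at 37C. Inhibition read as ONE-Glo luminescence; CellTiter-Fluor fluorescence measured in parallel for cytotoxicity.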

Sequence of Androgen receptor (Homo sapiens) (P10275 whole entry, looked up): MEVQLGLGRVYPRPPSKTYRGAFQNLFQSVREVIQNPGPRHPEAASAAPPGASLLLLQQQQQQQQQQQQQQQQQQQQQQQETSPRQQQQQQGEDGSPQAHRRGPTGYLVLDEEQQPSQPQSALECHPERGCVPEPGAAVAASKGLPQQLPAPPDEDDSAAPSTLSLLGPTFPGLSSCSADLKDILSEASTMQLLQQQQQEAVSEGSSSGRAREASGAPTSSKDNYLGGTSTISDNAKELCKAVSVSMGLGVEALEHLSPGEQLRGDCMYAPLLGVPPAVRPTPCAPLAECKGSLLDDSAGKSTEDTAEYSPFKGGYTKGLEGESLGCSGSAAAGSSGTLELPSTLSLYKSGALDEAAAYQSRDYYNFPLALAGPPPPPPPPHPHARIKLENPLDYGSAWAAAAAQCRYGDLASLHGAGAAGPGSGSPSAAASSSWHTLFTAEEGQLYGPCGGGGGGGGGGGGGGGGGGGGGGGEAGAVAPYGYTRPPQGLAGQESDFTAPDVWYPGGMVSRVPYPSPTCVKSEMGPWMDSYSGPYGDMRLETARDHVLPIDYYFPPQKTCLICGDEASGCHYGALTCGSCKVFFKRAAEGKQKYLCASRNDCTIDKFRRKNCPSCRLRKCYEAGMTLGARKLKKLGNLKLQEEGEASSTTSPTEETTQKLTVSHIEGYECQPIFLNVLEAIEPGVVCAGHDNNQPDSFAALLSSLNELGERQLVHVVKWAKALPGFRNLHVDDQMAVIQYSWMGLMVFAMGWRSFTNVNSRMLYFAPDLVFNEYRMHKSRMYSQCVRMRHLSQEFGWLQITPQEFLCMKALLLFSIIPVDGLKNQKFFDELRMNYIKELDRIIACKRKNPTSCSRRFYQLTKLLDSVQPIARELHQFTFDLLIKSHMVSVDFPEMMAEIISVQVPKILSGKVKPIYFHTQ
Sequence of Glucocorticoid receptor (Homo sapiens) (P04150 whole entry, looked up): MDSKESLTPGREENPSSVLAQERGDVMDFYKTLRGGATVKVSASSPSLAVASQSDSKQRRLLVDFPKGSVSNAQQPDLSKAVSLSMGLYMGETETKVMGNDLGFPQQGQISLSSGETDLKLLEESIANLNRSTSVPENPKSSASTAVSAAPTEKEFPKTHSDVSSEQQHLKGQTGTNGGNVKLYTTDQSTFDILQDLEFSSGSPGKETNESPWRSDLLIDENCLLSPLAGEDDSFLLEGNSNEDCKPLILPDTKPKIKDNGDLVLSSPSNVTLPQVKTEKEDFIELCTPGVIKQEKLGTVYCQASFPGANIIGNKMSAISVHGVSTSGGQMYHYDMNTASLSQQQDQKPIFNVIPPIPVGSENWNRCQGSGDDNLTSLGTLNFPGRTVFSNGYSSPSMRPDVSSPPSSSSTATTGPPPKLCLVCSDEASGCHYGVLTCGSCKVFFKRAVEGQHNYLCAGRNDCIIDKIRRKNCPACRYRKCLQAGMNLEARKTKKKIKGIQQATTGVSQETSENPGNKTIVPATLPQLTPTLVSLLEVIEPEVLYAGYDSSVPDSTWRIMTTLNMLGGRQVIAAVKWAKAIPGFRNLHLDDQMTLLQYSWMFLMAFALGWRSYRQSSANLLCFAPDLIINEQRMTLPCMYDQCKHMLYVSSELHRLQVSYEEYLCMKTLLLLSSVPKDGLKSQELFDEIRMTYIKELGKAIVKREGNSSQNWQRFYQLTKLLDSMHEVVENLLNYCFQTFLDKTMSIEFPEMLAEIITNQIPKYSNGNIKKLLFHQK

CC(CN)CC(C)(C)CCN (centres undefined)
outcome [1]: inactive
outcome [2]: inactive
outcome [3]: inactive
outcome [4]: inactive
outcome [5]: inactive
outcome [6]: inactive
outcome [7]: inactive
outcome [8]: inactive
Potency [9]: inactive
outcome [10]: inactive
outcome [11]: inactive
Potency [12]: 44.4 µM (active)
Potency [13]: 44.4 µM (active)
Potency [14]: inactive
Potency [15]: 6.27 µM (active)

COP(=O)(OC)OC(c1ccc(Cl)cc1)P(=O)(OC)OC (centres undefined)
outcome [1]: inactive
outcome [2]: inactive
outcome [3]: inactive
outcome [4]: inactive
outcome [5]: inactive
outcome [6]: inactive
outcome [7]: inactive
outcome [8]: inactive
Potency [9]: inactive
outcome [10]: inactive
outcome [11]: inactive
Potency [12]: inactive
Potency [13]: inactive
Potency [14]: inactive
Potency [15]: inactive

CC(=O)OC(C)OC(=O)C(C)c1ccc(-c2ccccc2)c(F)c1 (centres undefined)
outcome [1]: inactive
outcome [2]: inactive
outcome [3]: inactive
outcome [4]: inactive
outcome [5]: inactive
outcome [6]: inactive
outcome [7]: inactive
outcome [8]: inactive
Potency [9]: inactive
outcome [10]: inactive
outcome [11]: inactive
Potency [12]: inactive
Potency [16]: inactive
Potency [13]: inactive
Potency [14]: inactive
Potency [17]: inactive
outcome [18]: inactive
outcome [19]: inactive
Potency [15]: inactive
Potency [20]: inactive

CC(C)c1ccc2cc(C(C)C)ccc2c1
outcome [1]: inactive
outcome [2]: inactive
outcome [3]: inactive
outcome [4]: inactive
outcome [5]: inactive
outcome [6]: inactive
outcome [7]: inactive
outcome [8]: inactive
Potency [9]: inactive
outcome [10]: inactive
outcome [11]: inactive
Potency [12]: inactive
Potency [16]: inactive
Potency [13]: inactive
Potency [14]: inactive
Potency [17]: inactive
outcome [18]: inactive
outcome [19]: inactive
Potency [15]: inactive
Potency [20]: inactive

CCCCNC1CC(C)(C)NC(C)(C)C1
outcome [1]: inactive
outcome [2]: inactive
outcome [3]: inactive
outcome [4]: inactive
outcome [5]: inactive
outcome [6]: inactive
outcome [7]: inactive
outcome [8]: inactive
Potency [9]: inactive
outcome [10]: inactive
outcome [11]: inactive
Potency [12]: inactive
Potency [16]: 48.6 µM (active)
Potency [14]: inactive
Potency [15]: inactive

CC(C)(C)NC(N)=O
outcome [1]: inactive
outcome [2]: inactive
outcome [3]: inactive
outcome [4]: inactive
outcome [5]: inactive
outcome [6]: inactive
outcome [7]: inactive
outcome [8]: inactive
Potency [9]: inactive
outcome [10]: inactive
outcome [11]: inactive
Potency [12]: inactive
Potency [16]: inactive
Potency [13]: inactive
Potency [14]: inactive
Potency [17]: inactive
outcome [19]: inactive
Potency [15]: inactive
Potency [20]: inactive

O=C(Nc1ccc(Cl)c(Cl)c1)C1CC1
outcome [1]: inactive
outcome [2]: inactive
outcome [3]: inactive
outcome [4]: inactive
outcome [5]: inactive
outcome [6]: inactive
outcome [7]: inactive
outcome [8]: inactive
Potency [9]: inactive
outcome [10]: inactive
outcome [11]: inactive
Potency [12]: 29.8 µM (active)
Potency [16]: 26.6 µM (active)
Potency [13]: 29.8 µM (active)
Potency [14]: inactive
Potency [17]: 19 µM (active)
outcome [18]: inactive
outcome [19]: inactive
Potency [15]: inactive
Potency [20]: 29.8 µM (active)
